Screening data: PubChem BioAssay, National Center for Advancing Translational Sciences (NCATS)
Most compounds without a hit are left out; they make up all but 19% or so of the library.
Lassa entry inh: inhibitors of Lassa virus binding or cell entry. AID 540256. Potency, µM (series often up to 37.9 µM), for the others: top-dose activity change, negative = inhibition, hits mostly inhibitors. Lassa virus pseudotype entry inhibition, cell reporter. 300,000 compounds, 1.2% hits; calls by dose curve; tested in HEK293 cells; also: potency is read from the fitted curve at half-maximal effect; % is scaled to controls: 0 for no effect and ±100 for the full control effect; nearly all actives have a fitted effect of over 50% in size
Cycloheximide cs: affects cycloheximide protein synthesis inhibition readout, counter-screen; cell reporter, cycloheximide protein synthesis inhibition counterscreen; max response, %; 300,000 compounds, 12% hits; AID 2314; in the data active = max response mostly above about 13%, no sharp cut-off; inactive = mostly below about 14%; also: read at 38.3 µM for the half of the compounds with a filed dose; 0% is about no effect
Pf growth 48h: inhibits P. falciparum growth in the first generation, 48 h | P. falciparum luciferase growth in erythrocytes, 48 h | Potency, µM (highest dose often 28.7 µM), for inactives: at the top dose activity change, negative = inhibition, actives largely listed as inhibitors | 310,000 compounds, 5.9% hits | AID 504832; also: potency is read from the fitted curve at half-maximal effect; % is scaled to controls: 0 for no effect and ±100 for the full control effect
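Growth was read as firefly luciferase luminescence after a 48 h, 37 C, 5% CO2 exposure of compounds to reporter-bearing P. falciparum cultures (0.1% parasitemia, 2% hematocrit final) in Albumax-supplemented RPMI 1640.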
Pf growth 96h: inhibits malaria parasite growth, 96 h. P. falciparum luciferase reporter growth, 96 h. Potency, µM (series often up to 28.7 µM), inactives show at the highest dose activity change, negative = inhibition, usual class: inhibitors. AID 504834. 320,000 compounds, 6.9% hits; also: potency is read from the fitted curve at half-maximal effect; % is scaled to controls: 0 for no effect and ±100 for the full control effect
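Luminescence readout: decreased luciferase signal marks inhibited growth of reporter-expressing P. falciparum in infected red cells (2% hematocrit, 0.05% parasitemia final), exposed to compound two generations (96 h, 37 C, 5% CO2).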
Shiga toxin inh: blocks Shiga toxin action in Vero cells. Vero cells, Shiga toxin protein synthesis inhibition reporter. inhibition, % at 38.7 µM. 290,000 compounds, 9.2% hits; in the data active = inhibition mostly above about 28%, no sharp cut-off; inactive = mostly below about 43%; also: 0% is about no effect
Marburg entry inh: blocks Marburg virus binding to or entry into cells. 300,000 compounds, 1.8% hits. Potency, µM (top dose mostly 37.8 µM), inactives show at the highest dose activity change, negative = inhibition, most hits filed as inhibitors. Marburg virus pseudotyped entry inhibition, cell reporter; calls by dose curve; tested in HEK293 cells; also: potency is read from the fitted curve at half-maximal effect; % is scaled to controls: 0 for no effect and ±100 for the full control effect
An asterisk follows results filed as active; [ ] = another dose, or the depositor's remark. Unless noted, calls follow the shape of the dose curve; as a rule, active = well fitted inhibition curve with a large enough effect; inconclusive = small, poorly fitted or top-dose-only effect, or another doubt; inactive = no such curve, though single readings can be large or run the other way.

How did CNC(=S)N1CCN(c2nc3ccccc3s2)CC1 do in these assays?
Cycloheximide cs: 46*; Pf growth 48h: 107%; Pf growth 96h: 43%; Shiga toxin inh: 69*; Marburg entry inh: 22%[46.1 µM]

How did Cc1cc(C(=O)CSc2ncccn2)c(C)n1Cc1ccco1 do in these assays?
Lassa entry inh: -16%; Cycloheximide cs: 46*; Pf growth 48h: 343%; Pf growth 96h: 34%; Shiga toxin inh: 79*; Marburg entry inh: inconclusive

What do the screens show for `COc1ccc(NC(=O)CSc2nn3c(=O)c(C)nnc3s2)cc1`?
Lassa entry inh: -4%[46.1 µM]; Cycloheximide cs: -3; Pf growth 48h: inconclusive; Pf growth 96h: 12µM*; Shiga toxin inh: -4; Marburg entry inh: 1%[46.1 µM]

What do the screens show for `COc1ccc2c(c1)CC=C1C2CCC2(C)C(=O)C(=NO)CC12` (stereo not drawn)?
Lassa entry inh: 23%; Marburg entry inh: inconclusive

What do the screens show for `COc1cc2c(C(=O)Nc3ccccc3F)cn(C)c(=O)c2cc1OC`?
Cycloheximide cs: -4; Pf growth 48h: -17%[0.00184 µM]; Pf growth 96h: 8.3µM*; Shiga toxin inh: 14

How did NC(=O)CC(NC(=O)c1ccccc1)c1ccc(NCCN2CCCCC2)c([N+](=O)[O-])c1 (stereo not drawn) do in these assays?
Cycloheximide cs: 0; Pf growth 48h: -23%; Pf growth 96h: inconclusive; Shiga toxin inh: -3

How did CC(=O)N1N=C2/C(=C/c3ccccc3)CCCC2C1c1ccccc1 (stereo not drawn) do in these assays?
Lassa entry inh: -16%; Cycloheximide cs: 48*; Pf growth 48h: 113%; Pf growth 96h: inconclusive; Shiga toxin inh: 72*; Marburg entry inh: -16%[46.1 µM]

What do the screens show for `Cc1c(NC(=O)NC2CCCCC2)cccc1[N+](=O)[O-]`?
Lassa entry inh: -12%; Cycloheximide cs: 6; Pf growth 48h: 32%; Pf growth 96h: 0%; Shiga toxin inh: -13; Marburg entry inh: 22%

What do the screens show for `Cc1nn(C)c2c1c(C(F)(F)F)cc(=O)n2CC(=O)NCc1ccc(OC(C)C)cc1`?
Lassa entry inh: 5%[46.1 µM]

What do the screens show for `CCc1cccc(CC)c1NC(=O)CSc1nnc(C(C)C)n1CC`?
Lassa entry inh: inconclusive; Cycloheximide cs: -6; Pf growth 48h: 17%; Pf growth 96h: inconclusive; Shiga toxin inh: -4; Marburg entry inh: 0%[46.1 µM]

How did CC(=O)Nc1ccc(S(=O)(=O)N(C)CC(=O)OC(C)C(=O)NC2CCCC2)cc1 (stereo not drawn) do in these assays?
Lassa entry inh: 5%; Cycloheximide cs: 1; Pf growth 48h: 11%; Pf growth 96h: 21%; Shiga toxin inh: -36; Marburg entry inh: inconclusive

What do the screens show for `CC(=O)Nc1ccc(O)c(-c2nc3ccccc3s2)c1`?
Cycloheximide cs: 49*; Pf growth 48h: 142%; Pf growth 96h: 163%; Shiga toxin inh: 131*

Results for Cc1cc(-c2n[nH]c(=S)n2Cc2ccco2)nn1C ?
Lassa entry inh: 0%; Cycloheximide cs: -2; Pf growth 48h: 21%; Pf growth 96h: 29%; Shiga toxin inh: -9; Marburg entry inh: inconclusive

How did COC(=O)c1cn(NC(=O)c2cc(OC)c(OC)c(OC)c2)c(=O)c2ccccc12 do in these assays?
Lassa entry inh: inconclusive; Cycloheximide cs: -1; Pf growth 48h: 4%; Pf growth 96h: 3.3µM*; Shiga toxin inh: 29; Marburg entry inh: -23%

What do the screens show for `Cc1ccccc1CSc1cn(CC(=O)N2CCCC2)c2ccccc12`?
Lassa entry inh: -25%[46.1 µM]

What do the screens show for `CC(C)C(c1nnnn1CCc1ccccc1)N1CCC(C(N)=O)CC1` (stereo not drawn)?
Lassa entry inh: 10%; Cycloheximide cs: -3; Pf growth 48h: 12%; Pf growth 96h: 28%; Shiga toxin inh: -6; Marburg entry inh: 1%[46.1 µM]

How did COc1ccc(Oc2c(O)c3ccccc3n(C)c2=O)cc1 do in these assays?
Lassa entry inh: inconclusive; Cycloheximide cs: -3; Pf growth 48h: 24%; Pf growth 96h: -20%; Shiga toxin inh: 2; Marburg entry inh: 17%

Results for CCOCc1cnc(C)nc1NCC(=O)c1c(C)[nH]c2ccc(OC)cc12 ?
Lassa entry inh: 22%; Cycloheximide cs: -3; Pf growth 96h: 0.41µM*; Shiga toxin inh: 8; Marburg entry inh: -6%

How did O=C(c1cc(=O)c2ccccc2o1)N(Cc1ccccc1)C1CCS(=O)(=O)C1 (stereo not drawn) do in these assays?
Cycloheximide cs: 14; Pf growth 48h: -13%; Pf growth 96h: 7%; Shiga toxin inh: 34

Results for Cc1cc(C)cc(OCC(=O)Nc2ccc(N3CCCC3)cc2)c1 ?
Lassa entry inh: 8%; Cycloheximide cs: -1; Pf growth 48h: inconclusive; Pf growth 96h: 140%; Shiga toxin inh: -6; Marburg entry inh: -12%

Results for C=CCn1c(SCC(N)=O)nnc1-c1cccc(Br)c1 ?
Lassa entry inh: 8%; Cycloheximide cs: 2; Pf growth 48h: 10%; Pf growth 96h: 14%; Shiga toxin inh: -15; Marburg entry inh: 8%

Results for Cc1cccc(NC(=O)N2CCCC2)c1 ?
Cycloheximide cs: 6; Pf growth 48h: 1%; Pf growth 96h: 17%[5.75 µM]; Shiga toxin inh: 25

Results for O=C(Nc1nc2n(n1)C(c1ccc(F)cc1)CC(c1ccccc1)N2)c1ccco1 (stereo not drawn) ?
Cycloheximide cs: -2; Pf growth 48h: -20%; Pf growth 96h: inconclusive; Shiga toxin inh: 8

How did COc1cc(/C=N/Nc2nc3ccccc3[nH]2)cc(OC)c1O do in these assays?
Lassa entry inh: 1%; Cycloheximide cs: 18*; Pf growth 48h: 1.7µM*; Pf growth 96h: 0.93µM*; Shiga toxin inh: 73; Marburg entry inh: inconclusive

What do the screens show for `SC(COCc1ccccc1)CN1CCN(Cc2ccc3c(c2)OCO3)CC1` (stereo not drawn)?
Lassa entry inh: -21%[46.1 µM]; Cycloheximide cs: -4; Pf growth 48h: inconclusive; Pf growth 96h: 8.3µM*; Shiga toxin inh: -10; Marburg entry inh: -7%[46.1 µM]

Results for C/C(=N\N1CCCCC1)c1ccccc1O ?
Cycloheximide cs: -1; Pf growth 48h: 19%; Pf growth 96h: 12%; Shiga toxin inh: 1

How did CC(=O)Oc1oc(-c2ccccc2)nc1C=Nc1ccc(N(C)C)cc1 do in these assays?
Lassa entry inh: -7%; Cycloheximide cs: 10; Pf growth 48h: 53%; Pf growth 96h: 54%; Shiga toxin inh: 39; Marburg entry inh: 10%[46.1 µM]

Results for Nc1ccc(C(=O)Nc2nc3ccccc3s2)cc1 ?
Cycloheximide cs: 41*; Pf growth 48h: 147%; Pf growth 96h: 243%; Shiga toxin inh: 42*
